Inconclusive results are not listed. Some structures have more than one record in an assay (separate samples or runs), and their calls can disagree. Activity calls are given as the source filed them. Calls follow the shape of the full dose curve.

The source of these data is PubChem BioAssay (Tox21).

Assay [1] addresses Acetylcholinesterase (Homo sapiens) (UniProt P22303). Description: Acetylcholinesterase (AChE) small molecule antagonists: colormetric cell-based qHTS assay (AID 1347395). Also: nearly all actives have a fitted effect of over 30% in size. Also: potency is read from the fitted curve at half-maximal effect. Put shortly:
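Colorimetric readout: DTNB quantifies thiocholine from acetylthiocholine hydrolysed by endogenous AChE of SH-SY5Y cells (2,000/well, plated overnight). Compound pretreatment 30 min, substrate incubation 90 min, both 37 C.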
(Quantitative high-throughput screening tests each substance at several concentrations.)

The target is the same in assay [2]. Description: Acetylcholinesterase (AChE) small molecule antagonists: enzyme-based qHTS assay (AID 1347397). Also: nearly all actives have a fitted effect of over 55% in size. Also: potency is read from the fitted curve at half-maximal effect. Conditions: Potency: AChE enzyme activity inhibition; outcome: AChE enzyme activity inhibition. An outline of the steps:
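Human recombinant acetylcholinesterase; substrate acetylthiocholine; thiocholine quantified with DTNB (colorimetric). Compound preincubation 30 min RT; reaction 10 min RT.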

Assay [3] has the same target. Description: Acetylcholinesterase (AChE) small molecule antagonists: fluorescence cell-based qHTS assay (AID 1347398). Also: nearly all actives have a fitted effect of over 50% in size. Also: potency is read from the fitted curve at half-maximal effect. Conditions: Potency: AChE activity; outcome: AChE activity. An outline of the steps:
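Thiocholine generated from acetylthiocholine by SH-SY5Y cell AChE is detected with Thiolite Green (Ex/Em 490/520 nm) after 40 min at room temperature, following 30 min compound pretreatment at 37 C.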

Assay [4] shares this target. Description: Acetylcholinesterase (AChE) small molecule antagonists: enzyme-based qHTS assay with human liver microsomes (AID 1347399). Also: nearly all actives have a fitted effect of over 60% in size. The conditions noted are these: Potency: qHTS inhibition; outcome: qHTS inhibition. Put shortly: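 Recombinant human AChE (50 mU/mL in the enzyme mix) and human liver microsomes (0.25 mg/mL final) were preincubated with compound and NADPH (0.25 mg/mL final) for 30 min at 37 C. Acetylthiocholine/DTNB was then added; thiocholine was read colorimetrically after 10 min at room temperature.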
% is scaled to controls: 0 for no effect and ±100 for the full control effect.

Chain of Acetylcholinesterase (Homo sapiens) (P22303 whole entry, looked up): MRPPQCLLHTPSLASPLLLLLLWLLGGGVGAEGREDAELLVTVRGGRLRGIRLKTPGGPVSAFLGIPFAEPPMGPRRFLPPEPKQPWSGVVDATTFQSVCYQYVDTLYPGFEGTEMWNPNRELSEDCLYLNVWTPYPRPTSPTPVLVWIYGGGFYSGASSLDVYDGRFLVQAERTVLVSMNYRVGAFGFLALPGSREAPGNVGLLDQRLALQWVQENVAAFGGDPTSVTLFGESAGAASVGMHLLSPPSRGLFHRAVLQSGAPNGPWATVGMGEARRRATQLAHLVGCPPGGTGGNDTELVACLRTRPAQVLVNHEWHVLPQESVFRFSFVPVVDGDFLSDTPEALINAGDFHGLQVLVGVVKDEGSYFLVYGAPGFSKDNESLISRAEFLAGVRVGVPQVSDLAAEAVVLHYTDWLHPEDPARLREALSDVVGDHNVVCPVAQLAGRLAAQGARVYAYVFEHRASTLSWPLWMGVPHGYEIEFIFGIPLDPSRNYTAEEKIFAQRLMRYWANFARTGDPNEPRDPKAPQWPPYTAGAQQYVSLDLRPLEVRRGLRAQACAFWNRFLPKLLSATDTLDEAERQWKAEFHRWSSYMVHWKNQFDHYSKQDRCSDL

Turning to `CCN1CCCC1=O`, the Potency result in assay [1], in assay [2], in assay [3] and in assay [4] was “inactive” throughout.
Consider `CC[C@@H]([C@H](C)O)n1ncn(-c2ccc(N3CCN(c4ccc(OC[C@@H]5CO[C@@](Cn6cncn6)(c6ccc(F)cc6F)C5)cc4)CC3)cc2)c1=O`, for which the Potency entry in assay [1], in assay [2], in assay [3] and in assay [4] was “inactive” in each case.
Regarding `CC1=C(/C=C/C(C)=C/C=C/C(C)=C/C(=O)O)C(C)(C)CCC1`, the Potency entry in assay [1], in assay [2], in assay [3] and in assay [4] was “inactive” each time.
With `CNCCCC12CCC(c3ccccc31)c1ccccc12`, the Potency result in assay [1], in assay [2], in assay [3] and in assay [4] was “inactive” each time.
For `O=C(O)CCC(=O)O`, the Potency entry in assay [1], in assay [2], in assay [3] and in assay [4] was “inactive” in each case.
`CCCCCCCCCCCCCCNCCO`: the Potency entry in assay [1], in assay [2], in assay [3] and in assay [4] was “inactive” each time.
Consider `ClC(c1ccccc1)(c1ccccc1)c1ccccc1`, for which the Potency entry in assay [1], in assay [2], in assay [3] and in assay [4] was “inactive” throughout.
In the case of `COC(=O)c1cc(Cl)c(NC(C)=O)cc1OC`, the Potency in assay [1] is 27.5 µM (active). For the same compound, the Potency result in assay [2], in assay [3] and in assay [4] was “inactive” in each case.
With `CCCCCCCCC(=O)O`, in assay [1], the Potency is 3.07 µM (active) and inactive. Besides, the Potency result in assay [2], in assay [3] and in assay [4] was “inactive” throughout.
Turning to `C=C(C)c1cccc(C(C)(C)N=C=O)c1`, the Potency result in assay [1], in assay [2], in assay [3] and in assay [4] was “inactive” in each case.
As to `CCc1cccc(C)c1N(C(=O)CS(=O)(=O)O)C(C)COC` (stereo not given), the Potency entry in assay [1], in assay [2], in assay [3] and in assay [4] was “inactive” throughout.
On to `CCO[Si](C)(CCCOCC1CO1)OCC` (stereo not given), for which the Potency result in assay [1], in assay [2], in assay [3] and in assay [4] was “inactive” throughout.
For the compound `CCCCOCCOCCOC(=O)CCCCC(=O)OCCOCCOCCCC`, the Potency entry in assay [1], in assay [2], in assay [3] and in assay [4] was “inactive” each time.
With `COc1ccc2nc(S(=O)Cc3ncc(C)c(OC)c3C)[nH]c2c1` (stereo not given), the Potency entry in assay [1], in assay [2], in assay [3] and in assay [4] was “inactive” in each case.
On to `CCc1cnc(C(=O)O)c(C(=O)O)c1`, for which the Potency result in assay [1], in assay [2], in assay [3] and in assay [4] was “inactive” in each case.
Regarding `C1CCC(SSC2CCCCC2)CC1`, the Potency entry in assay [1], in assay [2], in assay [3] and in assay [4] was “inactive” in each case.
For the compound `C=CCn1c(=O)n([C@@H]2O[C@H](CO)[C@@H](O)[C@H]2O)c2nc(N)[nH]c(=O)c21`, the Potency result in assay [1], in assay [2], in assay [3] and in assay [4] was “inactive” throughout.
For `CN[C@@H]1[C@H](O)[C@H](NC)[C@H]2O[C@@]3(O)C(=O)C[C@@H](C)O[C@H]3O[C@@H]2[C@H]1O`, the Potency result in assay [1], in assay [2], in assay [3] and in assay [4] was “inactive” each time.
As for `CCCCCCOC(=O)c1ccc(O)cc1`, the Potency result in assay [1], in assay [2], in assay [3] and in assay [4] was “inactive” throughout.
Consider `O=C(O)c1ccc(S(=O)(=O)O)cc1C(=O)O`, for which the Potency entry in assay [1], in assay [2], in assay [3] and in assay [4] was “inactive” each time.
As for `CCN(Cc1c(F)cccc1Cl)c1c([N+](=O)[O-])cc(C(F)(F)F)cc1[N+](=O)[O-]`, the Potency entry in assay [1], in assay [2], in assay [3] and in assay [4] was “inactive” each time.
For `NC(=O)N1c2ccccc2C=Cc2ccccc21`, the Potency in assay [1] is 35.4 µM (active) and inactive. The Potency result in assay [2], in assay [3] and in assay [4] was “inactive” in each case.
For `CCCCNC(=S)NCCCC`, the Potency entry in assay [1], in assay [2], in assay [3] and in assay [4] was “inactive” each time.
With `Nc1ccc([N+](=O)[O-])c(N)c1`, the Potency entry in assay [1], in assay [2], in assay [3] and in assay [4] was “inactive” each time.
Regarding `O=C(N[C@@H](Cc1ccccc1)[C@@H](O)C(=O)N1C[C@@H](O)[C@@H](O)C1)c1cc2cc(Cl)ccc2[nH]1`, the Potency result in assay [1], in assay [2], in assay [3] and in assay [4] was “inactive” in each case.
For `CCC(C)OC(=O)N1CCCCC1CCO` (stereo not given), the Potency entry in assay [1], in assay [2], in assay [3] and in assay [4] was “inactive” in each case.
Consider `CC(C)(Oc1ccc(C2CC2(Cl)Cl)cc1)C(=O)O` (stereo not given), for which the Potency result in assay [1], in assay [2], in assay [3] and in assay [4] was “inactive” each time.
On to `CCOc1cc(OCC)c(C(C)=O)cc1OCC`, for which the Potency result in assay [1], in assay [2], in assay [3] and in assay [4] was “inactive” in each case.
With `O=C(O)CCCCCCCCCC(=O)O`, the Potency entry in assay [1], in assay [2], in assay [3] and in assay [4] was “inactive” in each case.
On to `Cc1ccc(S(=O)(=O)O)cc1C`, for which the Potency entry in assay [1], in assay [2], in assay [3] and in assay [4] was “inactive” each time.
For `C1CN(SSN2CCOCC2)CCO1`, the Potency result in assay [1], in assay [2], in assay [3] and in assay [4] was “inactive” in each case.
Take `ClCCOCCOCCCl`: the Potency entry in assay [1], in assay [2], in assay [3] and in assay [4] was “inactive” throughout.
As to `CC1=CC[C@@H]2C[C@H]1C2(C)C`, the activity, negative = inhibition in assay [1] was 7.66% [at 23.6 µM] (inactive). Moreover, the activity change, negative = inhibition in assay [2] was 0.56% [at 23.6 µM] (inactive); in assay [3], 0.301% [at 23.8 µM] (inactive); in assay [4], -3.81% [at 23.6 µM] (inactive).
With `CC(C)c1ccc(C(C)C)cc1`, the Potency result in assay [1], in assay [2], in assay [3] and in assay [4] was “inactive” in each case.
Turning to `OC(CCl)CCl`, the Potency result in assay [1], in assay [2], in assay [3] and in assay [4] was “inactive” each time.
Turning to `C=COCCOCCOC=C`, the Potency entry in assay [1], in assay [2], in assay [3] and in assay [4] was “inactive” throughout.
With `COc1cc(C(=O)NS(=O)(=O)c2ccccc2C)ccc1Cc1cn(C)c2ccc(NC(=O)OC3CCCC3)cc12`, the Potency result in assay [1], in assay [2], in assay [3] and in assay [4] was “inactive” in each case.
As for `CC1=CC(O)CC(C)(C)C1` (stereo not given), the Potency entry in assay [1], in assay [2], in assay [3] and in assay [4] was “inactive” each time.
For `CCCCC(CC)CN=C(N)NC(N)=NCCCCCCN=C(N)NC(N)=NCC(CC)CCCC` (stereo not given), the Potency result in assay [1] and in assay [4] was “inactive” each time. Also, the results for the Potency in assay [2] and in assay [3] were 17.4 µM (active) and 13.8 µM (active), respectively.
In the case of `COC(=O)CCS`, the Potency entry in assay [1], in assay [2], in assay [3] and in assay [4] was “inactive” throughout.
